Inconclusive results are not listed. Active and inactive are the calls of the source. The call rests on the fitted dose curve.
Target: Atrial natriuretic peptide receptor 1 (Homo sapiens) (UniProt P16066)
Assay: Natriuretic polypeptide receptor (hNpr1) antagonism - Pilot CMLD screen (AID 1347052)
Settings: HEK293 hNpr1 GloSensor cGMP luminescence, ANP-stimulated; series mostly up to 9.22 µM
Procedure: In order to identify small molecular compounds that inhibit the hNpr1 receptor we developed a high-throughput assay to measure inhibition of the guanylate cyclase activity of the receptor. cGMP production was measured using a circular permutated Firefly luciferase (FLuc) enzyme functionally linked to the cGMP binding domain of human phosphodiesterase 5 (GloSensor technology pGS-40F, (Fan, F. et al. 2008). The cGMP-sensor was expressed in human embryonic kidney 293 (HEK-293) cells and FLuc activity was measured after stimulation with hNrp agonist peptide. hNrp agonists activates the receptor's associated guanylyl cyclase (GC) domain producing cGMP which then binds to the GloSensor resulting in FLuc activation, the enzymatic activity of which can be measured as bioluminescence with addition of luciferin substrate.
This assay was initially piloted by testing with a small library of specialty compounds.
PROTOCOL TABLES (as described by Inglese J, Shamu CE and Guy RK. 2007)
SEQUENCE No. (e.g., 1, 2, 3, etc.); […] (e.g., Cells, Incubation, Reagent, etc.); VALUE and DESCRIPTION.
1. Cells. Seed 1500 HEK293 cGMP-sensor cells expressing hNpr1 per well in 4uL into Greiner 1536-well white/solid bottom high base, tissue culture-treated plates.
2. Incubation. Incubate plated cells at 37C in 5% CO2, 95% RH overnight.
3. Reagent. Add 1uL per well GloSensor reagent from Promega (2% final concentration) or CO2 independent media vehicle control to respective columns of Greiner 1536-well plates.
4. Incubation. Incubate plated cells at room temperature for 2 h, protect from light.
5. Compounds. Library compounds and A-71915 control added at 23 nL per well, transferred by Pin Tool.
6. Incubation. Incubate plated cells for 30 min. at room temperature, protect from light.
7. Detector. GloSensor baseline pre-read luminescence measured using CCD-based camera (Viewlux).
8. Compound. Add 1uL of hNppA peptide to 0.1 nM final concentration to stimulate hNpr1 or CO2 independent media as vehicle control.
9. Incubation. Incubate treated cells at room temperature for 20 min., protect from light.
10. Detector. GloSensor post-hNppA luminescence measured using CCD-based camera (Viewlux).
NOTES (numbers refer to Sequence numbers above)
1. HEK293 cells expressing hNpr1 and GIP/pGS-40F grown to 85-95% confluence (48-72 h) in T175 culture flasks (CO2 independent media supplemented with 10% FBS, 1% Pen/Strep antibiotics and 1 ug/mL puromycin). Trypsinize and harvest cells from T175 culture flasks and filter through 40 um cell strainer. Cells counted with Invitrogen Countess (30,000,000 - 50,000,000 cells/flask). Cells diluted to a final concentration of 375 cells/uL in CO2 independent media and a Millipore multidrop used to dispense 1500 cells per well (4uL/well) into 13 1536-well Greiner White/Solid bottom, high base tissue-culture treated (TC) plates and one Aurora 1536-well Black/Clear bottom, low base, TC plate (for visual inspection of cell health throughout the duration of the assay).
2. Cells incubated overnight at ambient temperature, 24 h. at 37C in 95% RH incubator protected from light, covered with metal lid with gas-exchange holes.
3. Prepare GloSensor Reagent (Promega): Reconstitute GloSensor luciferase substrate by adding 8.2mL Hepes buffer to 250mg substrate, mix well, protect from light and stored at -80C. Prepare a fresh 12% GloSensor solution in CO2 independent supplemented plating media (see above). Mix well and store at ambient temperature, protected from light. 1uL 12% GloSensor Luciferase Reagent added (2% final concentration) to respective columns of 13 x 1536-well Greiner plate with BioRaptr, 1uL CO2 independent plating media added to respective columns as vehicle control with BioRaptr.
4. Cells incubated for 2 h. at ambient temperature, protected from light with metal lid with gas-exchange holes.
5. A-71915 stock solution prepared (10 mM in DMSO). […]

Sequence of Atrial natriuretic peptide receptor 1 (Homo sapiens) (P16066 whole entry, looked up): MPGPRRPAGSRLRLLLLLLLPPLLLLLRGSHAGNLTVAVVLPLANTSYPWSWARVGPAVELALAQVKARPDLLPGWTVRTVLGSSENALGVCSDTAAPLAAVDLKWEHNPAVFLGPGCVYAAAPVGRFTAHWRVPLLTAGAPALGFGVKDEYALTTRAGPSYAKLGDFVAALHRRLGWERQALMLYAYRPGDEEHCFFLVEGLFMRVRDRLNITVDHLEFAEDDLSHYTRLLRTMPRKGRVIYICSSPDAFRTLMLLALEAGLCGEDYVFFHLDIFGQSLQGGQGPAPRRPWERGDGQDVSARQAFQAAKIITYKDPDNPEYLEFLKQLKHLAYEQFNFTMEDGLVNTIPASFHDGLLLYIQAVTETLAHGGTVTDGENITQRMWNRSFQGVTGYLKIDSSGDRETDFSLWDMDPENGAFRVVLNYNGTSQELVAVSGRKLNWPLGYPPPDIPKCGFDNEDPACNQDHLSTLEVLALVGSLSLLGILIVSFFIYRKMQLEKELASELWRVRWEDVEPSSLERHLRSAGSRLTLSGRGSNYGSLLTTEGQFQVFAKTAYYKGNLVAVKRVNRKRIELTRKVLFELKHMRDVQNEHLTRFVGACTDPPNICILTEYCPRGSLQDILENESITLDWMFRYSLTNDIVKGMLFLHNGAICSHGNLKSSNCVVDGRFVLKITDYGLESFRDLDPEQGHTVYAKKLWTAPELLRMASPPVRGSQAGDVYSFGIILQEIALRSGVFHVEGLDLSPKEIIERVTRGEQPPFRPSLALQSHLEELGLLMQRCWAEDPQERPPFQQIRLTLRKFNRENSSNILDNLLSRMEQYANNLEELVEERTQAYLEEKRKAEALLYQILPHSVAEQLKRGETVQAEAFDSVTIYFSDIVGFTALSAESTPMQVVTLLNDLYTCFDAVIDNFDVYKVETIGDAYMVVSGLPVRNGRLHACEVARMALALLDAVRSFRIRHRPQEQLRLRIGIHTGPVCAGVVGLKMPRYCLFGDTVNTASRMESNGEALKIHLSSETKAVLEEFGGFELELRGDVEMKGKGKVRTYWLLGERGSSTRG

Potency, inactive:
O=C1N[C@H](Cc2ccccc2)C(=O)N1Cc1cccc2ccccc12
COc1ccc([C@]23Cc4cc(OC)c(OC)cc4[C@H](O2)C2=C(CC(C)(C)CC2=O)O3)cc1
CCN1C(=NCc2cc(OC)c(OC)c(OC)c2)NC(c2cccc(F)c2)C(C(=O)OC)=C1C (stereo not given)
CCCCC1=CC2=C(c3ccco3)C(=O)C(C)(OC(=O)c3ccc(OC)cc3)C(=O)C2=CN1CCN1CCOCC1 (stereo not given)
COC(=O)CC=C[C@@H](C)[C@@H](C=NOC[C@@H](O)COCc1ccco1)OC
FC(F)(F)c1ccc(-c2nc(-c3ccccc3)oc2NCc2ccccc2)cc1
COc1cccc2c1[C@H](C=Cc1ccccc1)[C@@H]([C@H](O)CN=[N+]=[N-])OC2
CC(=O)OC[C@H]1O[C@H](C#CC2=CCCCC2)C=C[C@H]1OC(C)=O
COC1=C(C(=O)c2ccccc2)C(=O)[C@@]2(CC=C(C)C)C[C@H](C(=O)OCC(F)(F)F)C(C)(C)[C@@]1(CC=C(C)C)C2=O
COc1ccc(O[C@H]2C=C[C@@H](c3ccccc3)O[C@H]2COC(=O)CCC(C)=NO[C@@H](C)c2cc(-c3c(C)cc(C)cc3C)no2)cc1
CCOC(=O)C(c1ccc(OC)c(OC)c1)C1c2ccccc2C=C(C)N1C(=O)OC (stereo not given)
CCC(=O)C[C@@H](NC(=O)OC)c1ccccc1
C=CCOC(=O)N[C@H](c1ccc(-c2ccccc2)cc1)[C@H](C)C=CCC(=O)OC
O=C1CCCC2=C1[C@H]1O[C@](c3ccsc3)(Cc3c1ccc1ccccc31)O2
C[C@H]1C[C@@H](C)O[C@@]2(C1)C(=O)N(CC1CC1)c1ccccc12
COc1ccc2c(c1)CO[C@H]([C@H](O)CO)[C@H]2C=Cc1ccccc1
CCCCc1nc2c(c3c1C[C@H](C)OC3)CN(S(=O)(=O)CCCC)CC2
CCN1C(=NCc2ccc(OC)cc2)NC(c2ccccc2)C(C(=O)OC)=C1C (stereo not given)
COCOc1cc(OC)ccc1C(=O)C=Cc1ccc([N+](=O)[O-])cc1
C=CCOC(=O)N[C@@H](CC(C)C)C(C(=O)OC)=C(C)NCc1ccccc1
COC(=O)N[C@@H](c1cccs1)C(C(C)=O)C(=O)OC (stereo not given in full)
CCCCC#C[C@@H]1C=C[C@H](Oc2ccc(C(=O)OC)cc2)[C@@H](COC(=O)OCC)O1
CC#CCN1C(=O)NC(c2ccccc2)C(C(=O)OC)=C1C (stereo not given)
CC(C)(C)c1nc(-c2ccccc2)oc1Nc1ccc2ccccc2c1
C[C@@H]1C[C@](C)(C(=O)c2ccc3c(c2)OCO3)C=C1c1ccc2c(c1)OCO2
COC(=O)C1=C(C)N(Cc2ccccc2)C(=NCC2CC2)NC1c1ccc(Br)cc1 (stereo not given)
COC(=O)N[C@@H](c1cccc(F)c1)[C@@H](C)[N+](=O)[O-]
C[C@@H]1CC[C@H]2C(=O)NC[C@@H](O)CN2[C@@H]1c1ccc(Br)cc1
COC1=CC2C(=O)C(C(c3ccccc3)C2C)C1(C)O (stereo not given)
C=CCCCN1C(=O)NC(c2ccccc2)C(C(=O)OC)=C1C (stereo not given)
COc1ccc(-c2nc3c(c4c2C[C@H](c2ccccc2)OC4)CN(C(=O)N[C@@H](C)C(=O)OC(C)C)CC3)c(C)c1
COc1cccc([C@H](O)Cn2cc(-c3ccc(CON=C(C)C)cc3)nn2)c1
COC(=O)C1=C(C)N(Cc2ccccc2)C(=NCc2cc(OC)c(OC)c(OC)c2)NC1c1cccc(F)c1 (stereo not given)
COc1cccc([C@H]2Oc3ccc(OC)cc3C(=NOC[C@@H](O)COCc3ccco3)[C@H]2O)c1
COC(=O)C1(C(=O)OC)Cc2conc2[C@@H]1c1ccccc1
C#CCCOC(=O)N1C2=NC(C(=O)OC)=C(C(=O)OC)[C@@H]3N(C)c4ccccc4[C@]23C[C@H]1C(=O)OC
Cc1cc2c(c(=O)o1)[C@H]1O[C@](c3ccsc3)(Cc3c1ccc1ccccc31)O2
C[C@H](ON=C1[C@H]2CCn3c(=O)n(-c4ccccc4)c(=O)n3[C@@H]2[C@H](O)[C@@H]2O[C@H]12)c1cn([C@H](CO)Cc2ccccc2)nn1
COC(=O)C(C(=O)OC)[C@H]1c2ccccc2[C@@H]2C(=C[C@@H](C)[C@H]3C(=O)N(c4ccccc4)C(=O)[C@H]32)N1C(=O)OC
COc1ccc(-c2nc3c(c4c2C[C@H](c2ccccc2)OC4)CN(C(=O)c2cc(I)ccc2F)CC3)c(C)c1

Source: PubChem BioAssay (NCATS)
